Our source for the activity change, negative = inhibition values is PubChem BioAssay (NCATS).

Results filed as inconclusive are left out. Values without a mark were called inactive. The call rests on the fitted dose curve; in most records, active means well fitted inhibition curve with a large enough effect; inconclusive means small, poorly fitted or top-dose-only effect; inactive means no such curve, though single readings can be large or run the other way.
On the % scale 0 is the no-effect control and ±100 the full control effect.

This experiment can be described thus: qHTS assay to identify inhibitors of the type 1 interferon - major histocompatibility complex class I in skeletal muscle: Counter screen cell viability and HiBit confirmation (AID 1347412). Further: nearly all actives have a fitted effect of over 60% in size. Conditions: iHSKM muscle cells + IFN-b, HiBiT or CellTiter-Glo, 24 h; HiBiT; at 45.9 µM (top of the series). The gist of the method:
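Human myoblast knock-in line, 4.0 ng/ml IFN-beta stimulation, 24 h compound treatment. Endpoints: HiBiT lytic luminescence (HLA-B level) and CellTiter Glo (ATP). Dosing 12 concentrations, 3-fold steps, 46 uM highest final.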
Take `O=c1c(-n2ccnn2)c[nH]n1-c1cc(N2CCOCC2)ncn1`: the activity change, negative = inhibition was -24.7%. As to `Oc1ccc(Nc2nc(-c3ccc(Cl)cc3)cs2)cc1`, the activity change, negative = inhibition was -38.1%. As for `CNCc1ccc(C)c(NC(=O)c2ccc(Nc3nc(-c4ccccc4)c4ccccc4n3)cc2)c1`, the activity change, negative = inhibition is -20%.
